From PubChem
Most compounds without a hit are left out; they make up all but 2.8% or so of the library.
Six1-Eya2 inh: blocks human Six1 binding to Eya2. Q15475+O00167. AlphaScreen GST-Six1/His-Eya2 binding, biochemical; hits give low values. activity change, % (concentration not given with the values). hit rate 0.56% among 360,000. AID 651725; in the data active = activity change below about -65%; inconclusive = mostly about -30% to -63%; also: % is scaled to controls: 0 for no effect and ±100 for the full control effect
Target sequence (O00167 whole entry, looked up): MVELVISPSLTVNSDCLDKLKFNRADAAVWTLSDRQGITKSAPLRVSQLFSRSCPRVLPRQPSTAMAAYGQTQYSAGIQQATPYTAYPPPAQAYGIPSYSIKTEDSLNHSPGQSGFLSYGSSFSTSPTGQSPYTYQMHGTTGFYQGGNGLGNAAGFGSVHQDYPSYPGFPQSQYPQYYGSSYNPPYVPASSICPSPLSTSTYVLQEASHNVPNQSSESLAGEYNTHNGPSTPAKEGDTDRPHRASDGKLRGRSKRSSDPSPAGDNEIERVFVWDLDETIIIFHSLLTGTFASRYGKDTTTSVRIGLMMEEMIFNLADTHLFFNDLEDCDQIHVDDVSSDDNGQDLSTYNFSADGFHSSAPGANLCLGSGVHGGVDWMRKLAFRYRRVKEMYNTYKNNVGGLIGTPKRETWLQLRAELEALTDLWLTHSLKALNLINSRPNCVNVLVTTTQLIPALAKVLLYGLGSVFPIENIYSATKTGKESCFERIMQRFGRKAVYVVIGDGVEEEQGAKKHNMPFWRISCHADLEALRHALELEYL
Target sequence (Q15475 whole entry, looked up): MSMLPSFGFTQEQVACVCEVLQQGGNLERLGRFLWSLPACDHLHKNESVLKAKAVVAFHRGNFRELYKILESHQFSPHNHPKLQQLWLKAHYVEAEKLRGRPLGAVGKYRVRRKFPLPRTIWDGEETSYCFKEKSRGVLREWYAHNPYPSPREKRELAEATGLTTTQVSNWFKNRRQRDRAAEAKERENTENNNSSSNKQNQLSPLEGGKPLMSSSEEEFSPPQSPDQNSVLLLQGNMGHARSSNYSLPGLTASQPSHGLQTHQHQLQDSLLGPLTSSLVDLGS
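GST-Six1 + His-Eya2 (5X stock: 250/500 nM); Tris pH 8.0, 300 mM NaCl, 0.05% BSA, 0.02% Tween 20; GSH donor/Ni acceptor beads; 1 h 37 °C dark; AlphaScreen readout.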
ATXN2 expr inh: reduces ATXN2 reporter expression in HEK-293 cells | HEK-293 ATXN2-luciferase reporter, luminescence, 24 h | Potency, µM (top dose mostly 57 µM), for inactives: at the highest dose activity change, negative = inhibition, usual class: inhibitors | hit rate 0.72% among 360,000 | AID 1745845; also: potency is read from the fitted curve at half-maximal effect; % is scaled to controls: 0 for no effect and ±100 for the full control effect; nearly all actives have a fitted effect of over 55% in size
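ATXN2-luciferase reporter cells (luciferase flanked by upstream and downstream ATXN2 gene portions) were treated 24 h at 37 °C with compounds at up to 57 uM. SteadyGlo luminescence gave expression; GF-AFC fluorescence gave viability.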
S2 tox: reduces viability in counter-screen for ATXN expression inhibitors | S2 cells (HEK-293 line with an ATXN2-luciferase reporter) viability, CellTiter-Fluor protease fluorescence, 24 h | Potency, µM (top dose mostly 56.7 µM), usual class: cytotoxic | hit rate 0.49% among 400,000; also: potency is read from the fitted curve at half-maximal effect; nearly all actives have a fitted effect of over 40% in size
HepG2 viability: kills HepG2 cells in TGF-b inhibitor counter-screen; hit rate 0.76% among 410,000; HepG2 CAGA-GFP viability, ATP luminescence, 18 h; Potency, µM (series often up to 46.1 µM), inactives show at the highest dose activity change, negative = cytotoxicity, most hits filed as cytotoxic; also: potency is read from the fitted curve at half-maximal effect
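HepG2 CAGA-GFP cells (1000/well, DMEM with 1% FBS) received compound, then TGF-beta at 500 pg/mL final, and were incubated 18 hours at 37 degrees C. Viability was read by CellTiter-Glo luminescence. Media-only wells were set as complete cell-killing and DMSO as no toxicity.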
TGFb inhibitor: TGF-b pathway inhibition; HepG2 CAGA-GFP TGF-b/SMAD3 reporter, GFP fluorescence, 18 h; TGF-beta stimulated, 500 pg/mL final; Potency, µM (titrated, usually from 46.1 µM), without a hit: at the top dose activity, negative = inhibition, hits mostly inhibitors; hit rate 1.2% among 410,000; AID 588855; also: potency is read from the fitted curve at half-maximal effect; % is scaled to controls: 0 for no effect and ±100 for the full control effect; nearly all actives have a fitted effect of over 65% in size
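Using HEPG2 CAGA-GFP reporter cells at 1000 cells/well, we pinned test compounds, stimulated with recombinant TGF-beta (500 pg/mL final) and measured total well GFP after 18 h.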
CtBP-E1A inh: blocks the CtBP interaction with E1A; AlphaScreen GST-E1A/His-CtBP binding, 1536-well; hits give low values; activity change, % (test concentration not listed); hit rate 0.49% among 340,000; in the data active = activity change below about -65%; inconclusive = mostly about -30% to -63%; also: % is scaled to controls: 0 for no effect and ±100 for the full control effect
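In 5 uL wells, 23 nL compound meets equimolar GST-E1A and His-CtBP (5X stock 125 nM each) for 2 h, 37 °C. Beads (5X, 50 ug/mL) then 1 h, 37 °C, dark.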
Starred values were filed as active, the others as inactive; i = inactive; ? = inconclusive; . = no result shown. Unless noted, calls follow the shape of the dose curve; as a rule, active = well fitted curve in the direction sought with a large enough effect; inconclusive = small, poorly fitted or top-dose-only effect, or another doubt; inactive = no such curve, though single readings can be large; an effect the other way counts as inactive or inconclusive.

SMILES	Six1-Eya2 inh	ATXN2 expr inh	S2 tox	HepG2 viability	TGFb inhibitor	CtBP-E1A inh
Clc1ccc(/C=C/c2nc3ccccc3[nH]2)c(Cl)c1	21	?	i	-58%	?	24
NC(N)=NS(=O)(=O)c1ccc(N/C=C/C(=O)c2ccc(Cl)c(Cl)c2)cc1	6	-31%	i	-16%	-20%	5
O=C(Nc1ccncc1)C1CCCN(S(=O)(=O)c2cccc3cccnc23)C1 (stereo not drawn)	-1	?	?	-3%	-16%	-23
Cc1cccc(CNc2ncnc3ccc(-c4cccnc4)cc23)c1	.	-7%	i	-24%	?	.
Cc1ccc(-n2nc3c(=O)n(CC(=O)NCCC(C)C)nc(C)c3c2C)cc1	.	.	.	-12%	-18%	.
C=CC[n+]1c(/C=C2\C=Cc3cc(C)ccc3N2CC)ccc2ccccc21	?	.	7.9µM*	14µM*	4µM*	.
Cc1ccc(C)c(N2CCN(C(=O)C3CCN(C(=O)c4cc5sccc5n4C)CC3)CC2)c1	.	.	.	-19%	10µM*	.
C#CCN(C[C@@H]1[C@@H](OC(=O)NCCCCCC)[C@@H](OC(=O)NCCCCCC)Cn2c(=O)ccc(=O)n21)S(=O)(=O)c1ccc(C)cc1	0	3.5µM*	4µM*	6.3µM*	6.3µM*	-7
N#Cc1ccccc1Cn1c(=O)n(CCCC(=O)NCc2ccc3c(c2)OCO3)c(=O)c2sccc21	.	.	.	-19%	-22%	.
CC(C)=CCC/C(C)=C/Cc1c(O)ccc(C(=O)/C=C/c2ccc(O)cc2)c1O	-7	?	32µM*	-110%	?	-5
COc1cccc(/C=N/NC(=O)C(=O)N2CCCC2)c1OC	4	1%	i	-13%	-2%	0
Cc1nc(NCc2cnn(C)c2C)sc1-c1ccn(CC2COc3ccccc3O2)n1 (stereo not drawn)	.	.	i	.	.	.
CC(C)N1CCc2c(sc(NC(=O)c3nc4ccccc4s3)c2C(N)=O)C1	-14	-8%	i	-31%	1%	-3
COc1cc2nc(SCc3cccc(Cl)c3)n3nc(CCn4nc(C)cc4C)nc3c2cc1OC	.	3%	i	8%	1%	.
CCOc1ccccc1C1CC(=O)NC(C)=C1C(=O)OC1CCCCCC1 (stereo not drawn)	.	-3%	i	16µM*	?	.
CCCCc1ccc(NC(=O)CSc2nc3ccccc3nc2N2CCCCC2)cc1	.	2%	i	1%	0%	.
Cc1c(C(=O)N2CCN(C)CC2)sc2ncnc(NCC3(c4ccccc4)CCOCC3)c12	.	.	i	.	.	.
CN(C)c1ccc(C=c2c3ccccc3n3c2cc(-c2ccccc2)[n+]3C)cc1	?	?	6µM*	7.9µM*	?	16
Oc1ccc(N=Nc2c(O)ccc3ccccc23)cc1	-70*	-14%	?	14µM*	?	-75*
Nc1ccc(N2CCCCC2)c2nonc12	1	.	i	-76%	13µM*	.
CCCCCOc1c(Cl)cc(C(=O)N(Cc2ccc(C)o2)C2CCS(=O)(=O)C2)cc1Cl (stereo not drawn)	.	?	?	-55%	18µM*	.
O=c1cc(-c2ccccc2)n(S(=O)(=O)c2ccc3ccccc3c2)o1	2	-3%	i	-18%	-7%	-1
COc1ccc(-c2ccc(OC)c([C@H]3[C@H]4C=CC[C@@H](C)[C@@H]4C(=O)N3Cc3ccccc3)c2)cc1OC	-10	3%	i	-1%	-5%	0
CN(CCOc1ccccc1)CC(=O)Nc1ccc([N+](=O)[O-])cc1Cl	-12	-10%	i	-82%	11µM*	-6
CCOc1ccc(-c2ccc(/C=C3/C(=N)N4C=CSC4=NC3=O)o2)c([N+](=O)[O-])c1	-9	25µM*	.	36%	-4%	-3
SMILES	Six1-Eya2 inh	ATXN2 expr inh	S2 tox	HepG2 viability	TGFb inhibitor	CtBP-E1A inh
O=C(Cc1cccs1)N/N=C\c1ccc([N+](=O)[O-])s1	-3	.	?	-15%	?	.
O=C(N/N=C\c1ccncc1)c1ccccc1O	-3	.	i	-14%	-3%	-8
Cc1ccc(S(=O)(=O)N(C)Cc2ccc(C(=O)N/N=C/c3ccc(OC(F)F)cc3)cc2)cc1	-4	?	11µM*	5%	?	-9
CCc1cc(C(=O)NCCN2Cc3ccccc3OC(c3ccsc3)C2)n(C)n1 (stereo not drawn)	.	.	i	.	.	.
O=C1Nc2ccccc2/C1=C/C(=O)c1cccs1	-3	?	?	14µM*	?	-12
CCOc1ccc(C(C)=O)cc1CSC(=N)N	5	5%	i	-5%	5%	8
Cc1cc(C)nc(SCC(=O)Nc2ccnc3ccccc23)n1	-8	0%	i	-11%	-17%	-18
CCc1ccc(C(=O)CN(C#N)c2nc(C)cc(C)n2)cc1	-4	-29%	?	11µM*	?	0
CCCCC(=O)N1C/C=C\C(c2ccc(OC)cc2)N(Cc2ccc(F)cc2)C(=O)C1Cc1ccccc1 (stereo not drawn)	.	.	.	-20%	?	.
COc1ccc(OC)c(CN2C[C@H](Sc3ccc(F)cc3)C[C@H]2C(=O)N(C)C)c1	.	.	i	.	.	.
COc1cnc(-c2ccccn2)nc1Oc1ccccc1Cl	3	1%	i	-16%	-15%	-2
CS(=O)(=O)Nc1ccc(-c2ccc(/C=C3\SC(N)=NC3=O)o2)cc1	?	-7%	i	-8%	-9%	-68*
O=C(Nc1ccc(C(F)(F)F)cc1)c1cc(S(=O)(=O)NCC2COc3ccccc3O2)ccc1F (stereo not drawn)	15	-17%	i	18µM*	-1%	-7
Nc1c(Cl)ncnc1N/N=C/c1ccnc2ccccc12	-22	10%	?	9%	6%	-16
CCc1ccc(C2=NN(CCC(=O)NCCc3ccccc3)C(=O)CC2)cc1	.	.	.	-6%	-19%	.
O=C(/C=C/c1ccccc1Cl)c1cccnc1	5	5%	i	11µM*	?	-5
COc1ccc(CN2CCOc3ccc(CN4CCC(O)(c5cccnc5)CC4)cc3C2)cc1OC	.	.	i	.	.	.
O=C(O)COc1ccccc1/C=C1\SC(=S)N(/N=C/c2ccccc2O)C1=O	-29	2%	i	-1%	1%	?
O=C(Nc1nc(-c2ccccn2)cs1)c1cccc(-n2cnnn2)c1	-92*	.	i	2%	-14%	.
